PI5P4Ka inh = inhibitors of human PI5P4K alpha; P48426; PI5P4Kalpha enzyme, ADP-Glo luminescence, 60 min; hits give low values; max response, %; 330,000 tested, 1.2% active; active = max response of -50% or lower; inconclusive = between -30% and -50%; inactive = -30% or higher; also: value at the top dose of about 77 µM; % is scaled to controls: 0 for no effect and ±100 for the full control effect
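Compounds were pin-transferred onto PI5P4Kalpha and substrate in HEPES pH 7.4 buffer with EGTA, CHAPS and 5% DMSO. ATP (5 microM final) started the reaction, which ran 60 minutes at room temperature before ADP-Glo detection.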
HP1b chromo inh = HP1-beta chromodomain-methylated histone interaction inhibition. AID 540317. 390,000 tested, 0.56% active. AlphaScreen HP1-beta / biotin-H3K9me3 peptide binding. Potency, µM (highest dose often 114 µM), for inactives: at the highest dose activity change, negative = inhibition, actives largely listed as inhibitors; also: potency is read from the fitted curve at half-maximal effect; nearly all actives have a fitted effect of over 70% in size
Target sequence (P83916 whole entry, looked up): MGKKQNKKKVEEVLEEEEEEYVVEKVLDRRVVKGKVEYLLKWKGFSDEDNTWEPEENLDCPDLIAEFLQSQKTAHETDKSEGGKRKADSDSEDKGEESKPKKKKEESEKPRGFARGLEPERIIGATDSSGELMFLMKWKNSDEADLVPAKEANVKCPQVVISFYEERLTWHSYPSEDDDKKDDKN
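HP1-beta protein (50 nM final) preincubated 30 min at room temperature with biotinylated H3(1-18)K9me3 peptide (50 nM) in PBS pH 7.4, 0.01% Tween-20, then compound added for 30 min. AlphaScreen streptavidin donor/nickel chelate acceptor beads (10 ug/mL final), 30 min dark, luminescence read.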
JMJD2A Tudor inh = blocks the human JMJD2A Tudor domain; AlphaScreen JMJD2A-Tudor / H3K4me3 peptide binding; Potency, µM (series often up to 114 µM), for the others: at the top dose activity change, negative = inhibition, hits mostly inhibitors; 390,000 tested, 4.4% active; AID 504339; also: potency is read from the fitted curve at half-maximal effect; % is scaled to controls: 0 for no effect and ±100 for the full control effect; nearly all actives have a fitted effect of over 50% in size
BAZ2B block = BAZ2B (human) inhibition. Q9UIF8. AlphaScreen BAZ2B-H3K14Ac peptide displacement. Potency, µM (series often up to 114 µM), without a hit: top-dose activity change, negative = inhibition, most hits filed as inhibitors. 360,000 tested, 4.4% active. AID 504333; also: potency is read from the fitted curve at half-maximal effect; % is scaled to controls: 0 for no effect and ±100 for the full control effect; nearly all actives have a fitted effect of over 60% in size
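Protein-peptide AlphaScreen: BAZ2B 50 nM, b-H3K14Ac 50 nM, 1x PBS pH 7.4 + 0.01% Tween-20. Preincubation 30 min RT; cpd 30 min RT (top 110 uM); beads 20 min RT, light-protected.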
PLK1 PBD block = PLK1 (human) polo-box domain binding inhibition; Plk1 PBD binding of FITC phosphopeptide, fluorescence polarization; P53350; 360,000 tested, 2.8% active; Potency, µM, without a hit: max response, negative = inhibition, most hits filed as inhibitors; also: potency is read from the fitted curve at half-maximal effect; series mostly up to about 57 µM; % is scaled to controls: 0 for no effect and ±100 for the full control effect; nearly all actives have a fitted effect of over 65% in size
Target sequence (P53350 whole entry, looked up, the tested form may be a part): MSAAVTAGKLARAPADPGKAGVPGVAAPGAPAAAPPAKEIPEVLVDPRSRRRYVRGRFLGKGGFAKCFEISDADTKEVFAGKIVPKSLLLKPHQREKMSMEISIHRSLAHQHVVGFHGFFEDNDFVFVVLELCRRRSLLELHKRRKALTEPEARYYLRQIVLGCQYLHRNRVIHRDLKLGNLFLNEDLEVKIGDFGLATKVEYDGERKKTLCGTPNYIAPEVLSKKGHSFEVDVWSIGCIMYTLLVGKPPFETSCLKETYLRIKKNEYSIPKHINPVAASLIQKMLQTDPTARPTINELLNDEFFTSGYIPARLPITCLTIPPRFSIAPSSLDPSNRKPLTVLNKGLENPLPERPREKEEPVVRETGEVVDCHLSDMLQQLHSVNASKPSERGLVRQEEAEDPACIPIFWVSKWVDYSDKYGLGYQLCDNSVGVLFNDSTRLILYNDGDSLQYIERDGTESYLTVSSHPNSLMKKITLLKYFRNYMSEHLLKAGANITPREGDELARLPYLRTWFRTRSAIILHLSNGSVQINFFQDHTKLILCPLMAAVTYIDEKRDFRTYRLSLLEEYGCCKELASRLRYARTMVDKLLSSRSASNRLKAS
G9a block = blocks human histone lysine methyltransferase G9a | AID 504332 | G9a H3K9 monomethylation, AlphaScreen, 2 h | Potency, µM (highest dose often 102 µM), for inactives: at the highest dose activity, negative = inhibition, hits mostly inhibitors | 350,000 tested, 8.8% active | Q96KQ7; also: potency is read from the fitted curve at half-maximal effect; % is scaled to controls: 0 for no effect and ±100 for the full control effect; nearly all actives have a fitted effect of over 75% in size
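Step 1: enzyme (final 20 nM) with compound, 15 min RT. Step 2: substrate peptide 500 nM and SAM 20 uM, 2 h RT. Step 3: anti-H3K9me1 antibody and AlphaScreen beads, 10 min, then plate read.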
Active calls of the source: *; ? = inconclusive; . = no result given; [ ] = dose if it differs, or a comment. Compounds with a hit are over-represented: about 12% of the library has one in this group of screens. Unless noted, calls follow the shape of the dose curve; as a rule, active = well fitted curve in the direction sought with a large enough effect; inconclusive = small, poorly fitted or top-dose-only effect, or another doubt; inactive = no such curve, though single readings can be large; an effect the other way counts as inactive or inconclusive.

SMILES	PI5P4Ka inh	HP1b chromo inh	JMJD2A Tudor inh	BAZ2B block	PLK1 PBD block	G9a block
NS(=O)(=O)c1ccc(Nc2nc(-c3cccc([N+](=O)[O-])c3)cs2)cc1	-15.6	2.3%	-20.6%	-19.5%	-6.5%	39.8µM*
COc1ccc(-c2ccccc2)cc1NC(=O)[C@@H]1O[C@H](CO)[C@H](O)[C@H](O)[C@H]1O	-0.6	.	.	.	-6.3%	.
CC(C)(C)NC(=O)C1CCN(c2nc3ccccc3nc2C(F)(F)F)CC1	.	32.3%	-10.4%	0.6%	.	-0.7%[59 µM]
CCOC(=O)c1noc2c1CCC2	-2.4	.	.	.	-11.2%	.
Cc1ccc(-n2nc(C)c(C(=O)Nc3cccc(C(=O)NC4CC4)c3)n2)c(C)c1	3.6	31.3%	-25.7%	4.3%	-10.1%	-3.5%[12.7 µM]
O=C1OCCN1S(=O)(=O)Nc1ccccc1	-4.1	23.7%	79.4µM*	-36.3%	-6.6%	44.7µM*
CC1(CCc2ccccc2)NC(=S)N(c2ccc(Cl)cc2)N1 (stereo not drawn)	18.2	34.2%	?	79.4µM*	-13.1%	10µM*
N#CCC(=O)N/N=C\c1ccccc1OC/C=C/c1ccccc1	-18.0	28.6%	?	50.1µM*	-8.8%	30.4%
O=C1NC(=Nc2ccc3ccccc3c2)S/C1=C/c1ccco1	-55.4*	8.5%	?	20µM*	-29.4%	50.1µM*
COc1ccc(C(=O)CCC(=O)Nc2ccc(C)c(Cl)c2)cc1	.	10.6%	5.4%	2.8%	.	-4.6%[59 µM]
COc1ccccc1CNC(=O)CSCc1nc(-c2ccc(OC)c(OC)c2)oc1C	.	20.1%	-13.5%	?	.	?
Cc1ccc(NC(=O)CN2C(=O)C(c3ccccc3)=NC23CCCCC3)cc1C	.	29.9%	-16.1%	-2.6%	.	-5.8%[59 µM]
COc1ccc(C(=O)Nc2nc3c(s2)Cc2cc(OC)ccc2-3)cc1	-16.7	-4.2%	-17.9%	-15.0%	?	44.7µM*
COc1ccc(OC)c(/C=C2\SC(N3CCCC(C)C3)=NC2=O)c1 (stereo not drawn)	-26.2	45.7%	7.5%	-4.4%	?	28.2µM*
COC1=C/C(=C/c2c(N)n3nc(-c4ccc(C)cc4)sc3nc2=O)C=CC1=O	-74.4*	6.6%	?	50.1µM*	21.2%	?
O=C(/C=C/c1ccco1)Oc1cccc2cccnc12	-4.4	7.3%	?	44.7µM*	4.8%	.
Cc1ccc2c(c1)c1c(n2CC(O)CNC2CCCC2)CCCC1 (stereo not drawn)	-1.1	?	17.8µM*	44.7µM*	-7.8%	20µM*
Cc1ccc(S(=O)(=O)N(CC(=O)O)Cc2ccco2)cc1	-21.4	-10.1%	89.1µM*	56.2µM*	-29.3%	31.6µM*
O=C(COC(=O)[C@@H]1CCCN1S(=O)(=O)c1ccc(Cl)cc1)NC1CC1	-4.4	29.7%	5.1%	2.2%	-1.6%	?
CCOc1ccc(OCC)c(NC(=O)CN2CCN(c3cccc(C)c3)CC2)c1	9.9	25.1µM*	7.94µM*	39.8µM*	-18.1%	3.55µM*
CC(=O)c1ccc2c(c1)c(C#N)c1ccccc1[n+]2[O-]	0.3	14.1%	-4.4%	-5.2%	2.38µM*	11.9%
COc1cc(CN2CCN(CC3CC3)CC2CCO)cc(OC)c1 (stereo not drawn)	1.0	14.0%	-8.4%	-10.3%	-4.9%	27.3%
CCc1cccc(NC(=O)Cn2c3[n+](c4ccc(C(F)(F)F)cc42)CCCCC3)c1	-4.7	-10.4%	-16.3%	-5.9%	-2.8%	5.62µM*
NNC(=O)C1CCCN1S(=O)(=O)c1ccc(Cl)cc1 (stereo not drawn)	-6.3	17.8%	-10.5%[57.1 µM]	-22.7%	-9.0%	18.7%
Cc1ccc2nc(SCC(=O)NC3CC3)[nH]c2c1	-3.1	15.9%	-4.6%	-25.7%	-13.3%	20.3%
SMILES	PI5P4Ka inh	HP1b chromo inh	JMJD2A Tudor inh	BAZ2B block	PLK1 PBD block	G9a block
CC1=C(C(=O)OCc2ccccc2)C(c2ccc(C)cc2)NC(=O)N1 (stereo not drawn)	0.0	.	.	.	-1.5%	.
O=S(=O)(NCc1ccc2c(c1)OCO2)c1cccc(S(=O)(=O)N2CCOCC2)c1	-2.4	21.2%	-19.8%	-4.7%	3.0%	39.8µM*
CC(NC(=O)COc1cccc(Br)c1)C(=O)O (stereo not drawn)	-10.5	43.5%	0.0%	5.4%	-13.1%	50.1µM*
COC(=O)c1scc(-c2ccc(C)cc2)c1S(=O)(=O)N1CCN(c2ccc(OC)cc2)CC1	.	?	?	?	.	11.2µM*
O=C(O)C1CCN(C(=O)COc2ccc3c4c(c(=O)oc3c2)CCC4)CC1	0.1	35.6%	4.3%	?	-1.6%	50.1µM*
O=C(NC(c1ccccc1)c1ccc2ccccc2n1)C1CCN(Cc2ccc(Cl)c(Cl)c2)CC1 (stereo not drawn)	-8.4	.	.	.	-9.2%	.
N/C(=N\OS(=O)(=O)c1ccc(Br)cc1)c1ccncc1	.	-38.0%	-27.4%	2.5%	-15.1%	39.8µM*
Cc1cccc(C(=O)NC(=S)Nc2ccc(S(=O)(=O)N3CCCCC3)cc2)c1	1.7	38.0%	-2.1%[11.4 µM]	-25.1%	?	-6.6%[12.7 µM]
CCOC(=O)Cc1c(C)nc2c(-c3ccc(Cl)cc3)cnn2c1C	9.7	59.4%	29.8%	92.2%	18.9µM*	111.0%
CC1=C(C(=O)N(C)C)CC(CC(=O)NC2CCCC2)C(=O)N1CCC1=CCCCC1 (stereo not drawn)	0.0	.	.	.	-6.7%	.
CC1(C)CC(=O)C2=C(C1)c1c(ccc3ccccc13)NC2c1ccc(C(=O)O)cc1 (stereo not drawn)	-4.6	28.0%	1.4%	-3.2%	-18.7%	-10.8%
CCOC(=O)c1[nH]c2ccc(OC)cc2c1NC(=O)/C=C/c1ccc2c(c1)OCO2	0.6	41.6%	-13.2%	-28.2%	-8.3%	-15.7%[59 µM]
COC(=O)C1C(c2ccc(OC)c(OC)c2)NC(c2ccc(OC)c(OC)c2)C(C(=O)OC)S1(=O)=O (stereo not drawn)	.	9.7%	-14.7%	-3.9%	-10.5%	-45.3%[59 µM]
CCc1ccc(C2CC(c3cccc(Cl)c3)n3nc(N)nc3N2)cc1 (stereo not drawn)	-1.1	35.6%	-16.2%	-4.1%	-10.8%	2.1%
Cc1ccccc1NC(=O)CSc1nnc2ccc(-c3cccnc3)nn12	1.2	9.7%	-10.9%	1.1%	-11.8%	-31.7%
CCc1cccc(NC(=O)Cn2c(=O)n(CC3CCC(C(=O)NC)CC3)c(=O)c3sccc32)c1 (stereo not drawn)	.	-9.0%	-20.0%	-4.2%	.	3.2%[59 µM]
Cc1cccc(NC2=Nc3ccccc3N3C2=Nc2c(c(C)nn2-c2ccccc2)C3c2ccc(O)c(O)c2)c1 (stereo not drawn)	-92.3*	50.1%	-15.9%	3.0%[57.1 µM]	-1.5%	38.8%
COc1cccc(Cn2c(=O)c(C)nc3cnc(OC)nc32)c1	.	.	.	.	.	10.4%[0.501 µM]
Cc1ccc(NC(=O)Cc2c[nH]c3ccccc23)cc1S(=O)(=O)N1CCCCCC1	5.4	27.6%	-19.2%	-38.8%	-2.2%	25.1µM*
CC(CN1CCCCC1)NC(=O)c1scnc1-c1ccccc1 (stereo not drawn)	-12.6	.	.	.	-0.7%	.
CCOc1cccc(C(=O)Nc2ccc(-c3nc4ncccc4o3)cc2C)c1	.	16.9%	-19.6%	5.8%	.	6.0%[59 µM]
Cc1ccc(C)c(N=Cc2cc3c(cc2[N+](=O)[O-])OCO3)c1	-19.4	44.7µM*	50.1µM*	20µM*	-22.4%	?
